About 83,000 compounds went through this panel and 20% of them were active in at least one assay; those are over-represented in the sample as a whole.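 Testing used 96-well plates and a 48-hour single-concentration exposure. Example: -40 means 40% of the starting cells died.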 Activity calls are given as the source filed them. How the source made its calls: active means growth percent below 10; inactive means the rest.
Columns and labels:
Experiment in all cases: NCI-60 one-dose screen, 48 h (100 = growth as untreated, 0 = no growth, -100 = all killed)
Conditions in all cases: 10 µM unless noted
[1] = test system: NCI-H23 lung
[2] = test system: NCI-H226 lung
[3] = test system: NCI-H322M lung
[4] = test system: HOP-62 NSCLC
[5] = test system: NCI-H460 lung
[6] = test system: HOP-92 NSCLC
[7] = test system: NCI-H522 lung
[8] = test system: A549/ATCC NSCLC
[9] = test system: 786-0 renal
[10] = test system: COLO 205 colon
[11] = test system: DU-145 prostate
[12] = test system: K-562 leukemia
[13] = test system: MALME-3M melanoma
[14] = test system: MDA-MB-231 breast
[15] = test system: RXF 393 renal
[16] = test system: SF-268 CNS
[17] = test system: SF-295 CNS
[18] = test system: SF-539 CNS
[19] = test system: UACC-257 melanoma
[20] = test system: M14 melanoma

Measured: growth

Clc1ccccc1Nc1nnc(-c2c[nH]c3ccccc23)o1
active: [7] -25.1% | [10] -33.6% | [12] 6.76% | [15] -5.74% | [17] 9.04% | [18] -43.6%
inactive: [1] 22.2% | [2] 43.9% | [3] 47.1% | [4] 27.2% | [5] 16% | [6] 43.9% | [8] 22.1% | [9] 36% | [11] 21.5% | [13] 41.9% | [14] 16% | [16] 48.5% | [19] 65% | [20] 22.8%

CN1C(=O)/C(=C\C(=O)c2cc3ccccc3oc2=O)c2ccccc21
inactive: [1] 46.3% | [2] 75.4% | [3] 98.7% | [4] 54.4% | [5] 92.1% | [6] 64.3% | [8] 78.3% | [9] 80.7% | [10] 52.2% | [11] 71.1% | [12] 25.6% | [13] 43.2% | [14] 58.7% | [15] 30.5% | [16] 77.4% | [17] 97.3% | [18] 54% | [19] 91.9% | [20] 58.7%
active: [7] -68.8%

COc1ccc(SC2c3cc(OC)ccc3Oc3nc(N)c(C#N)c(N)c32)cc1 (stereo not given)
inactive: [1] 85.6% | [2] 87.1% | [3] 83.5% | [4] 68.2% | [5] 74.3% | [6] 116% | [7] 78.4% | [8] 95.8% | [9] 74.8% | [10] 101% | [11] 99.1% | [12] 65.7% | [13] 91.3% | [14] 82.1% | [15] 62% | [16] 78.8% | [17] 55.2% | [18] 78% | [19] 120% | [20] 79.7%

Cc1ccc(C(=O)C[n+]2cccc3c4ccccc4ccc32)cc1
inactive: [1] 27.4% | [2] 36.3% | [3] 43.3% | [4] 36.1% | [7] 22.1% | [8] 23.8% | [9] 34.4% | [11] 35.7% | [13] 10.4% | [14] 24.2% | [16] 42.8% | [17] 23.4% | [18] 25.5% | [20] 17.6%
active: [5] 4.31% | [6] -8.04% | [10] 5.75% | [12] 8.04% | [15] 5.94% | [19] 5.16%

CN1CCc2c(sc3ncnc(N/N=C/c4cccc(Cl)c4Cl)c23)C1
active: [1] -6.68% | [4] -38.2% | [5] -71.1% | [8] -70.1% | [9] -16.1% | [10] -80.3% | [11] -5.42% | [12] -7.35% | [14] -43.4% | [17] -72.5% | [18] -91.8%
inactive: [2] 134% | [3] 77.3% | [6] 58.4% | [7] 68.8% | [13] 87.5% | [15] 27.3% | [16] 43.1% | [19] 76.5% | [20] 64.5%

N/C(=N\c1nc2ccccc2s1)NC(=O)Nc1ccccc1[N+](=O)[O-]
inactive: [1] 14.3% | [2] 29.1% | [3] 39.9% | [4] 30.1% | [5] 11.1% | [8] 16.8% | [9] 11% | [12] 10.6% | [13] 44.6% | [15] 36.4% | [16] 23% | [19] 60.1% | [20] 16.3%
active: [6] -5.71% | [7] -50.1% | [10] -72% | [11] 1.45% | [14] -1.5% | [17] 1.71% | [18] -41.1%

CCCCCCCCCCCCCCCCCC(=O)Nc1ccc(OC)cc1
inactive: [1] 105% | [2] 103% | [3] 102% | [4] 101% | [5] 109% | [6] 102% | [7] 88.2% | [8] 104% | [9] 102% | [10] 120% | [11] 112% | [12] 92% | [13] 97.7% | [14] 99.9% | [15] 115% | [16] 108% | [17] 106% | [18] 97.3% | [19] 102% | [20] 105%

From PubChem BioAssay (NCI)
